# Laboratory results reported in PubChem BioAssay (NCI).
# This is part of a sample that, as a whole, favours compounds with a hit. Of some 83,000 tested, about 20% had one in any assay.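 Treatment: one concentration, 48 hours, 96-well format. Scoring: percent growth, with anything below 10 considered active.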 A number with no mark means an inactive call. Calls of active or inactive are those of the source.
# Tested on: UACC-257 melanoma
# Experiment: NCI-60 one-dose screen, 48 h (100 = growth as untreated, 0 = no growth, -100 = all killed)
# Details: 10 µM
row,SMILES,growth
1,CCc1ccc(-c2ccc(-n3nc(C)c4c(N)nc(Cc5ccccc5)nc43)cc2)cc1,71.9%
2,O=[N+]([O-])c1ccc2ncccc2c1Cl,62.2%
3,Cc1ccc(-n2nnnc2N)c(C)c1,108%
4,Oc1ccc(-c2[nH]c3ccccc3c2-c2nc3ccccc3o2)cc1,112%
5,CCc1ccc(C2=NN(c3ccc(S(C)(=O)=O)cc3)C(=O)CC2)cc1,59.1%
6,COc1ccc(-c2nn(-c3cccc(Cl)c3)cc2-c2c(C#N)c(=O)n3[nH]c(-c4ccc(C)cc4)nc3c2C#N)cc1,96.9%
7,O=C1c2ccccc2C(=O)c2c1ccc(C(Br)Br)c2[N+](=O)[O-],95.2%
8,CCOC(=O)CC(S(=O)(=O)c1ccccc1)S(=O)(=O)c1ccccc1,89.6%
9,CC(=O)Nc1ccc(S(=O)(=O)c2ccnc3cc(Cl)ccc23)cc1,64.4%
10,O=C(Nc1cc([N+](=O)[O-])c2[nH]c(=O)c3ccccc3c2c1)C(F)(F)F,93.4%
11,COc1cc2c(cc1NC(=O)C(F)(F)F)-c1ccc(NC(=O)C(F)(F)F)cc1C2,109%
12,COc1ccc(/C(C#N)=C/c2cccc(OC)c2OC)cc1,78%
13,C/C(=C/CCC(C)[C@@H]1CC[C@]2(C)C3=C(CC[C@@]12C)[C@@]1(C)CCC(=O)C(C)(C)[C@@H]1CC3)C(=O)O (stereo not given in full),-57.5% (active)
14,N#CC1=CC2CN(Cc3ccccc3)C1C1C(=O)N(c3ccccc3)C(=O)C21 (stereo not given),97.5%
15,COC(=O)C1OC1c1cc([N+](=O)[O-])ccc1OC (stereo not given),117%
16,O=c1cn[nH]c2ccc(Br)cc12,104%
17,COc1cc(CNC(=O)C2CSC3(C)c4ccccc4C(=O)N23)cc(OC)c1OC (stereo not given),73.8%
18,O=C1/C=C/[C@@H](O)[C@@H]2C[C@@H](O)C[C@H]2/C=C/CCC[C@H](C(F)(F)F)O1,6% (active)
19,O=C1CCn2c1c(O)c1ccccc1c2=O,99.8%
20,COc1ccc(/C(=N\N)C(=O)c2ccccc2)cc1 (tested in a mixture with another compound),90.8%

row,SMILES,growth
1,O=C(CCl)Nc1ccc(Cc2ccc(NC(=O)CCl)cc2)cc1,16.3%
2,CCOC(=O)C1=CSC2=NC3=C(CCC/C3=C\c3cc(OC)c(OC)c(OC)c3)C(c3cc(OC)c(OC)c(OC)c3)N12 (stereo not given),58.1%
3,C=CCSC(CC)(CC)C(=O)NC,92.1%
4,CCN(CCCNc1cc2c(c(N)c1S(=O)(=O)O)C(=O)c1ccccc1C2=O)c1ccccc1,102%
5,Cc1ccc(S(=O)(=O)N/N=C2\CCCc3ccccc32)cc1,93.8%
6,COc1cc(-c2nn(-c3cccc(NC(=O)CCNc4ccc(N5CCOCC5)cc4)c3)cc2-c2ccncc2)ccc1Cl,20.1%
7,COc1cc2c(cc1NC(=O)C(Cl)Cl)-c1ccc(NC(=O)C(Cl)Cl)cc1C2,-13.1% (active)
8,OCC1OC2C(NC(=S)N2c2ccccc2)C(O)C1O (stereo not given),102%
9,Cc1cc(O)ccc1C1=NN(c2ccc(S(C)(=O)=O)cc2)C(=O)CC1,93%
10,Cc1c(Cl)cccc1NC(=O)CN1CCOCC1,108%
11,O=C1c2ccccc2C(=O)c2c1ccc(C(Br)Br)c2Cl,100%
12,CC[C@@H](C(=O)[C@@H](C)[C@@H](O)[C@H](C)[C@@H]1O[C@@H]([C@@H](CC)C(=O)N(CC)CC)CC[C@@H]1C)C1O[C@]2(C=CC(=O)[C@]3(CC[C@@](C)([C@H]4CC[C@](O)(CC)[C@H](C)O4)O3)O2)[C@H](C)C[C@@H]1C (stereo not given in full),19.8%
13,COc1cc(C(=O)n2nc(-c3cc(OC)c(OC)c(OC)c3)nc2N)cc(OC)c1OC,101%
14,COc1ccc(C(=O)N2C=Cc3ccccc3C2C#N)cc1 (stereo not given),93.7%
15,COc1ccc(-c2nn(-c3cccc(Cl)c3)cc2-c2cc(-c3ccccc3)[nH]c(=O)c2C#N)cc1,75.5%
16,CCOC(=O)C1C(C(=O)OCC)C2C(=O)C3C(C(=O)OCC)C(C(=O)OCC)C3C(=O)C12 (stereo not given),108%
17,CC1=CC2C(C(O)CC3(C)C2CC(C)C32OCOC23COCO3)C2(C)C/C(=C/O)C(=O)C=C12 (stereo not given),78.2%
18,CCN(CC)CCOc1cccc2c1C(=O)c1ccccc1C2=O,94.4%
19,Cc1c2cnccc2c(C)c2c1oc1ccccc12,86.8%
20,O=C(Nc1ccc(NS(=O)(=O)c2ccc(F)cc2)cc1)C12CC3CC(CC(C3)C1)C2,91.6%
